Among all 5,500 compounds or so, about 2,000 (36%) were called active. Another 18% or so got no clear call; they are omitted. Rule as the data show it: active = normalized growth mostly below about 0.91 (no sharp cut-off); inconclusive = no clear call, values can overlap the other calls; inactive = mostly above about 0.92. Some of the results follow.
Experiment: chemical genetic growth profiling, strain panel (AID 1159580);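 also: tested at 20 µM; growth read once vehicle control cultures reached saturation at 30 °C; 1 = growth at the plate median or of vehicle wells; lower values mean less growth of the strain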
Details: S. cerevisiae deletion strains, growth OD

Measured: normalized growth

CNC(=O)O/N=C\C(C)(C)SC
inactive: locus YAL013W, strain DEP1, hits give low values 1.01 | locus YAL021C, strain ccr4, hits give low values 0.997 | locus YAL026C, strain drs2, hits give low values 1 | locus YAL030W, strain snc1, hits give low values 1 | locus YBL061C, strain skt5, hits give low values 1.01 | locus YBR009C, strain hhf1, hits give low values 0.988 | locus YBR021W, strain FUR4, hits give low values 1.03 | locus YBR023C, strain chs3, hits give low values 1 | locus YBR171W, strain sec66, hits give low values 1.01 | locus YBR229C, strain ROT2, hits give low values 0.996 | locus YBR231C, strain swc5, hits give low values 0.998 | locus YBR279W, strain paf1, hits give low values 1.01 | locus YCL011C, strain gbp2, hits give low values 1.01 | locus YCL016C, strain dcc1, hits give low values 1.01 | locus YCL029C, strain bik1, hits give low values 0.987 | locus YCL061C, strain MRC1, hits give low values 1.01 | locus YCL069W, strain vba3, hits give low values 1.01 | locus YCR088W, strain abp1, hits give low values 1 | locus YDL005C, strain med2, hits give low values 1 | locus YDL035C, strain GPR1, hits give low values 1.02 | locus YDL040C, strain nat1, hits give low values 0.99 | locus YDL074C, strain BRE1, hits give low values 1.08 | locus YDL101C, strain DUN1, hits give low values 1.01 | locus YDL134C, strain PPH21, hits give low values 1.01 | locus YDL185W, strain tfp1, hits give low values 0.99 | locus YDL192W, strain arf1, hits give low values 0.994 | locus YDR001C, strain nth1, hits give low values 1.01 | locus YDR069C, strain doa4, hits give low values 0.999 | locus YDR101C, strain arx1, hits give low values 0.986 | locus YDR137W, strain rgp1, hits give low values 1.02 | locus YDR150W, strain NUM1, hits give low values 1.01 | locus YDR159W, strain sac3, hits give low values 0.965 | locus YDR162C, strain NBP2, hits give low values 1.01 | locus YDR195W, strain ref2 0.964 | locus YDR297W, strain sur2, hits give low values 0.999 | locus YDR318W, strain mcm21, hits give low values 0.993 | locus YDR334W, strain swr1, hits give low values 1.01 | locus YDR335W, strain msn5, hits give low values 1.01 | locus YDR388W, hits give low values 0.985 | locus YDR392W, strain spt3, hits give low values 0.886 | locus YDR502C, strain sam2, hits give low values 1 | locus YEL003W, strain gim4, hits give low values 1.01 | locus YEL037C, strain rad23, hits give low values 1.01 | locus YEL061C, strain CIN8 (second series), hits give low values 1.01 | locus YEL061C, strain CIN8, hits give low values 1 | locus YER015W, strain faa2, hits give low values 1.02 | locus YER016W, strain bim1, hits give low values 1.01 | locus YER110C, hits give low values 0.983 | locus YER111C, strain swi4, hits give low values 1.02 | locus YER155C, strain BEM2 (second series), hits give low values 0.995 | locus YER155C, strain BEM2, hits give low values 0.998 | locus YER167W, strain BCK2, hits give low values 1.02 | locus YFR010W, strain ubp6, hits give low values 0.998 | locus YGL078C, strain dbp3, hits give low values 0.986 | locus YGL086W, strain mad1, hits give low values 0.987 | locus YGL167C, strain pmr1, hits give low values 0.995 | locus YGL173C, strain kem1, hits give low values 0.997 | locus YGL227W, strain vid30, hits give low values 1.01 | locus YGL240W, strain doc1, hits give low values 0.972 | locus YGL248W, strain PDE1, hits give low values 1.01 | locus YGL253W, strain hxk2, hits give low values 0.997 | locus YGR078C, strain PAC10, hits give low values 1.01 | locus YGR135W, strain pre9, hits give low values 1 | locus YGR229C, strain SMI1, hits give low values 1.03 | locus YGR252W, strain gcn5, hits give low values 0.98 | locus YHR013C, strain ard1, hits give low values 0.971 | locus YHR027C, strain rpn1, hits give low values 1 | locus YHR030C, strain SLT2, hits give low values 0.984 | locus YHR079C, strain IRE1 (second series), hits give low values 0.988 | locus YHR094C, strain hxt1, hits give low values 0.983 | locus YHR129C, strain ARP1, hits give low values 1.02 | locus YHR142W, strain chs7, hits give low values 1 | locus YHR200W, strain rpn10, hits give low values 0.98 | locus YIL066C, strain RNR3, hits give low values 1.03 | locus YIL073C, strain SPO22, hits give low values 0.995 | locus YIL125W, strain kgd1, hits give low values 0.997 | locus YIR030C, strain dcg1, hits give low values 0.992 | locus YJL092W, strain hpr5, hits give low values 1.01 | locus YJL095W, strain BCK1 (second series), hits give low values 1 | locus YJL095W, strain BCK1, hits give low values 1.03 | locus YJL115W, strain asf1, hits give low values 1.02 | locus YJL129C, strain trk1, hits give low values 1.01 | locus YJL134W, strain LCB3, hits give low values 1 | locus YJL154C, strain vps35, hits give low values 1.02 | locus YJL164C, strain tpk1, hits give low values 1.01 | locus YJL166W, strain qcr8, hits give low values 1 | locus YJL168C, strain set2, hits give low values 0.98 | locus YJL187C, strain SWE1 (second series), hits give low values 1.01 | locus YJL187C, strain SWE1, hits give low values 0.998

Reference: PubChem BioAssay AID1159580 (chemical genetic matrix, 2015)
